Screening results (PubChem)
The list is not random: actives were taken first. Their share in the collection is about 2.5%.
MBD2 DNA inh – MBD2-methylated oligo binding inhibition. Q9UBB5. TR-FRET, MBD2 binding to methylated oligonucleotide. inhibition, % at 4.4 µM. 0.31% of 370,000 active; in the data active = inhibition above about 13%
LEDGF integ inh – blocks HIV-1 LEDGF/p75-dependent DNA integration | AID 743269 | inhibition, % at 3.7 µM | 0.64% of 370,000 active | TR-FRET IN-LEDGF/p75 DNA integration, Eu/Cy5;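 active = inhibition above the screen-wide mean plus 3 SD, cut at about 13% in these data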;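 note: signal is the Cy5 over europium emission ratio at 671 and 618 nm; 0% = plate median of compound wells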
UHRF1 binding – human UHRF1 methylated DNA binding inhibitors; UHRF1 binding to methylated oligo, TR-FRET; inhibition, % at 4.4 µM; 0.75% of 370,000 active; AID 687016; in the data active = inhibition above about 21%;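 note: UHRF1 SRA domain binding a hemimethylated CpG hairpin DNA probe; 0% = median of test compound wells and 100% = reference inhibitor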
Target sequence (Q96T88 whole entry, looked up, the tested form may be a part): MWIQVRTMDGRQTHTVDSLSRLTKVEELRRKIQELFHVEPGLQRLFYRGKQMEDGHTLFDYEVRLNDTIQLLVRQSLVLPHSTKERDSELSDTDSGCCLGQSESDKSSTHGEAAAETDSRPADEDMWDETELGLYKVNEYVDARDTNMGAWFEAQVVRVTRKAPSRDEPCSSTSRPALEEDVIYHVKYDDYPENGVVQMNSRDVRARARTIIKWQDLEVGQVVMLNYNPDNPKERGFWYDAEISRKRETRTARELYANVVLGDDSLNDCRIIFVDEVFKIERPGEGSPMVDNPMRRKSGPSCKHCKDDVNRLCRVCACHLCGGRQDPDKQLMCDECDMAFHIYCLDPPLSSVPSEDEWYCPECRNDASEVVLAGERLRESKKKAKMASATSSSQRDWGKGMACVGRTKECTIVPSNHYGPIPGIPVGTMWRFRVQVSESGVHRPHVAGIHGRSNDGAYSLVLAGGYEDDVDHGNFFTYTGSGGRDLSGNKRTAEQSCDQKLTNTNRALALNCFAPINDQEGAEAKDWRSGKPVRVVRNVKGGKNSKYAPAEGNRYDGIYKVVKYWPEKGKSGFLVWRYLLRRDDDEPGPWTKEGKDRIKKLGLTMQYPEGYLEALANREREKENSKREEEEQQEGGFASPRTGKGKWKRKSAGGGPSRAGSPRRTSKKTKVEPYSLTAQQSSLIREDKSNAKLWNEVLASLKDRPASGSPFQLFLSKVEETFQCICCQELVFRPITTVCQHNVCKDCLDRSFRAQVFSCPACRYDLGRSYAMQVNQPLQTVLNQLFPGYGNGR
PRMT1 FP inh – blocks human protein arginine methyltransferase 1 | inhibition, % at 2.79 µM | Q99873 | 1.3% of 370,000 active | recombinant PRMT1, activity-based probe fluorescence polarization;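 active = inhibition above about 21% made by adding two undisclosed values, limit read from the data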
IN multimer up – activates HIV-1 integrase multimerization in LEDGF counter-screen | shares compounds with LEDGF integ inh | activation, % at 7.7 µM | 17% of 2,000 active | TR-FRET HIV-1 integrase multimerization, biochemical; in the data active = activation above about 8.9%
TRFRET interf – TR-FRET optical interference, LEDGF/p75 integration counter-screen | shares compounds with LEDGF integ inh | TR-FRET optical interference counterscreen, HIV-1 IN multimerization | inhibition, % at 7.7 µM | 2,000 tested, under 10 active | AID 1053135;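 active = inhibition above the mean over all tested compounds plus 3 SD, which no compound reached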;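 note: 0% = integrase with antibodies and DMSO and 100% = antibodies without integrase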
LEDGF integ conf – confirmation of HIV-1 LEDGF/p75-dependent integration inhibitors; shares compounds with LEDGF integ inh; TR-FRET LEDGF/p75-dependent HIV-1 integration, biochemical; inhibition, % at 3.7 µM; 36% of 2,000 active; AID 1053136; in the data active = inhibition above about 14%
Active calls of the source: *; nt = no result given.

SMILES	MBD2 DNA inh	LEDGF integ inh	UHRF1 binding	PRMT1 FP inh	IN multimer up	TRFRET interf	LEDGF integ conf
COc1cc2c(C#N)c(N3CCCCC3)nc(N)c2c(N)n1	-2	34*	-13	5	1	-3	1
COc1ccccc1-c1c(C)nn2c(N3CCCCCC3)cc(C)nc12	-2	-2	-1	1	nt	nt	nt
Cc1[nH]c2ccccc2c1C(=O)C(=O)NCc1ccco1	1	2	0	-1	nt	nt	nt
CC1(C)CC(=O)C(C=Nc2ccc(N)cc2)=C(O)C1	-10	36*	8	9	5	-18	-3
CCOC(=O)c1cnc(SCC(=O)NNC(=O)c2ccco2)nc1N	5	72*	0	0	1	-3	-5
O=C(Cn1cc(COc2c(F)c(F)c(Br)c(F)c2F)nn1)c1ccc(O)cc1	-2	-3	4	5	nt	nt	nt
O=[N+]([O-])c1ccc(C(O)C23CN4CN(CN(C4)C2)C3)cc1 (configuration not stated)	2	-1	-1	4	nt	nt	nt
O=C(NCCNc1ccc([N+](=O)[O-])cc1)c1cccc(Br)c1	2	-5	6	2	nt	nt	nt
CCCCCC(=O)Nc1cc(S(=O)(=O)N2CCCCC2)ccc1N1CCCCC1	3	0	2	3	nt	nt	nt
CN(C)S(=O)(=O)N1CCN(C(=O)N(c2ccccc2)c2ccccc2)CC1	3	71*	3	-2	0	1	0
CC(C)(C)c1ccc(S(=O)(=O)/N=C2\C=C(NS(=O)(=O)c3ccccc3)C(=O)c3ccccc32)cc1	-9	16*	-6	-6	-1	5	-6
CC(C)c1nc(SCC(=O)Nc2c[nH]c(=O)[nH]c2=O)c2cnn(-c3ccccc3)c2n1	1	-3	0	2	nt	nt	nt
CCN(CC)c1cc(Oc2ccccc2)ncn1	-3	47*	1	-4	1	-5	-6
O=c1cc(-c2ccc(Cl)c(Cl)c2)[nH][nH]1	-7	15*	7	4	2	-7	14*
O=c1c(-c2c(O)cc(O)c3c(=O)cc(-c4ccc(O)cc4)oc23)c(-c2ccc(O)cc2)oc2cc(O)cc(O)c12	11	25*	12	5	40*	-204	50*
CC(C)Oc1ccc(-c2csc(N3CCC(C(N)=O)CC3)n2)cc1	7	-5	-1	5	nt	nt	nt
CNC(=O)CSc1nc2ccccc2c(=O)n1-c1cc(OC)ccc1OC	-2	18*	0	3	-2	12	-9
Cn1nnc(NC(=S)NC(=O)/C=C/c2ccco2)n1	7	14*	14	15	6	-22	11
NC(N)=N/N=C(\N=Nc1ccccc1)c1ccc(Cl)cc1	-4	1	5	-8	nt	nt	nt
Fc1ccc(-c2nnc(SCc3cccnc3)o2)cc1	-1	-3	-3	-4	nt	nt	nt
Cc1ccc(CNC(=O)c2cn(C3CCCCC3)c(=O)c3c2c2ccccc2n3C)o1	-1	-2	0	-1	nt	nt	nt
Clc1cccc(Cl)c1/C=N\Nc1nccs1	2	-1	-2	1	nt	nt	nt
O=C(O)CCCNC(=O)/C=C/c1ccco1	11	38*	58*	9	38*	-192	87*
CC(C)[C@H](NC(=O)OC(C)(C)C)c1cc(C(=O)NCCc2c[nH]c3ccccc23)c(N)s1	1	-1	-1	3	nt	nt	nt
COc1ccc(C(=O)C2CCN(C(=O)c3ccc(OC)cc3)CC2)cc1	3	2	-2	-2	nt	nt	nt
SMILES	MBD2 DNA inh	LEDGF integ inh	UHRF1 binding	PRMT1 FP inh	IN multimer up	TRFRET interf	LEDGF integ conf
O=C(COC(=O)/C=C/c1ccco1)Nc1cc(S(=O)(=O)N2CCOCC2)ccc1Cl	2	15*	17	12	1	-6	-13
CCCNC(=O)C1(C)CCN(CCC(=O)c2ccc(Br)cc2)C1 (configuration not stated)	-7	63*	3	5	0	-1	0
Cc1ccc(CNC(=O)C2CCN(C(=O)Nc3ccc(C)cc3)CC2)cc1	4	1	0	0	nt	nt	nt
COc1cccc(-n2cc(CN(C)C(=O)C3CCC(=O)N(C4CC4)C3)cn2)c1 (configuration not stated)	-1	-1	-1	2	nt	nt	nt
O=[N+]([O-])c1cccc(COc2ccccc2CN2CCCCC2)c1	-7	1	-4	1	nt	nt	nt
CCN=C1S/C(=C\c2cc(Cl)c(OC)c(OC)c2)C(=O)N1CC	1	17*	0	5	0	1	-11
NC(=NCc1ccccc1)C(N=Nc1ccccc1)C(=O)NCc1ccccc1 (configuration not stated)	5	-1	8	1	nt	nt	nt
Cc1c(Cl)cnc(NC(=O)COC(=O)c2cccc(S(=O)(=O)N3CCOCC3)c2)c1Cl	3	-1	-1	-2	nt	nt	nt
COC(=O)\C(C(C)=O)=C(/C=C/C=C/C=C/N(C)C)N(C)C	11	56*	55*	12	8	-43	59*
Oc1ccc(/C=N/N=C(c2ccccc2)c2ccccc2)c(O)c1O	-5	41*	-1	12	21*	-76	84*
Oc1ccc(NC(=S)Nc2ccc(O)cc2)cc1	-4	17*	-5	4	6	-28	1
CC1(C(=O)Nc2ccc3nc[nH]c3c2)CCN1C(=O)C1(c2ccccc2)CCCC1 (configuration not stated)	0	25*	-2	-6	-2	9	-4
Cc1ccc(S(=O)(=O)N2CCOCC2)cc1NC(=O)CSc1nnc(C2CC2)n1C1CC1	0	3	1	-1	nt	nt	nt
CCOc1ccc(NC(=O)CC(NC(C)=O)c2ccccc2)cc1S(=O)(=O)N1CCCC1 (configuration not stated)	-5	14*	6	-3	0	-2	-2
COc1ccccc1CNC(=O)C1CCC(CNS(=O)(=O)c2cccc3cccnc23)CC1 (configuration not stated)	2	-2	0	1	nt	nt	nt
c1ccc(CN2CCN(C3=Nc4cccc5cccc3c45)CC2)cc1	-4	1	-5	-1	nt	nt	nt
O=C1NC(c2cccc(Br)c2)=N/C1=C\c1ccco1	0	21*	0	12	4	-20	8
O=c1c2ccccc2nc(SCc2ccc(F)cc2Cl)n1CCCN1CCOCC1	-1	2	0	-4	nt	nt	nt
COc1cc(/C=N\Nc2nncn2N)ccc1OC(C)=O	2	58*	8	0	0	1	2
